Results filed as inconclusive are left out. A call without a number means that no potency is given here. Activity calls are given as the source filed them. Calls follow the shape of the dose curve; as a rule, active = well fitted activation curve with a large enough effect; inconclusive = small, poorly fitted or top-dose-only effect, or effect the other way; inactive = flat fitted curve, though single readings scatter.
Assay: Cellular Toxicity (caspase-3) NIH 3T3 (AID 666);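 also: caspase signal read after 16 h compound exposure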; also: potency is read from the fitted curve at half-maximal effect
Details: NIH 3T3 caspase-3 activation, apoptosis/toxicity; series mostly up to 92.2 µM
Outline: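 Activity: caspase-3/7 induction, NIH 3T3 cells, 16 hr treatment at 37°C, luminescent Caspase-Glo detection; AC50 via Hill equation.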

SMILES | Potency
O=C(O)C(Br)Br | inactive
Cc1ccc(OP(=O)(Oc2ccc(C)cc2)Oc2ccc(C)cc2)cc1 | inactive
Oc1c(Cl)c(Cl)cc(Cl)c1Cl | inactive
Nc1ccc(Cc2ccc(N)c(Cl)c2)cc1Cl | inactive
CN(C)c1ccc(N(C)C)cc1 | inactive
Brc1ccc(Oc2ccc(Br)cc2Br)c(Br)c1 | inactive
O=[N+]([O-])c1c(Cl)c(Cl)c(Cl)c(Cl)c1Cl | 31.6 µM (active)
ClCC(Cl)Cl | inactive
C=CC(=O)OCCO | inactive
CC(C)Br | inactive
O=[N+]([O-])c1ccc(O)c([N+](=O)[O-])c1 | inactive
CC(C)[N+](=O)[O-] | inactive
CCCC[N+](=O)[O-] | inactive
Cc1cc(-c2cc(C)c(N)c(C)c2)cc(C)c1N | inactive
Nc1cc(Cl)ccc1O | inactive
CCN(N=O)C(N)=O | inactive
N#CC(Cl)(Cl)Cl | inactive
CCCCC(CC)COC(=O)c1ccc(C(=O)OCC(CC)CCCC)c(C(=O)OCC(CC)CCCC)c1 (stereo not drawn) | inactive
O=C(O)C(Br)CBr (stereo not drawn) | inactive

SMILES | Potency
Nc1c(Br)cc([N+](=O)[O-])cc1[N+](=O)[O-] | inactive
O=[N+]([O-])c1ccccc1CCl | inactive
Cc1cc(C)cc(OP(=O)(Oc2cc(C)cc(C)c2)Oc2cc(C)cc(C)c2)c1 | inactive
N#CC(Br)Br | inactive
O=C(O)C(Cl)Br (stereo not drawn) | inactive
COP(=S)(OC)SCn1nnc2ccccc2c1=O | inactive
Nc1ccc([N+](=O)[O-])cc1N | inactive
O=C(O)c1cccc(Cl)c1 | inactive
Cc1cc(N=Nc2ccccc2C)ccc1N | inactive
OCCCCO | inactive
O=[N+]([O-])c1cc(Cl)c(Cl)c(Cl)c1 | 25.1 µM (active)
CC(C)(COCC1CO1)COCC1CO1 (stereo not drawn) | inactive
COc1ccccc1N | inactive
CC(C)(C)OOC(=O)c1ccccc1 | inactive
c1ccc(N=NNc2ccccc2)cc1 | inactive
COC(C)(C)C | inactive
C(CCOCC1CO1)COCC1CO1 (stereo not drawn) | inactive
CN(C)c1ccc(N)cc1 | inactive
O=[N+]([O-])/C=C/c1ccccc1 | 25.1 µM (active)

Assay: Cellular Toxicity (caspase-3) Renal Proximal Tubule (AID 667);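 also: cells exposed to compound for 16 hours at 37 °C before detection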
Details: renal proximal tubule cells; series mostly up to 91.7 µM
Outline: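 Caspase 3/7 activation measured by luminescent aminoluciferin release in primary rat proximal tubule cells after 16 hr compound exposure at 37 °C. AC50 from Hill-fitted concentration-response, scaled between DMSO and 10 uM staurosporine.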

SMILES | outcome
O=C(O)C(Br)Br | inactive
Cc1ccc(OP(=O)(Oc2ccc(C)cc2)Oc2ccc(C)cc2)cc1 | inactive
Oc1c(Cl)c(Cl)cc(Cl)c1Cl | inactive
Nc1ccc(Cc2ccc(N)c(Cl)c2)cc1Cl | inactive
CN(C)c1ccc(N(C)C)cc1 | inactive
Brc1ccc(Oc2ccc(Br)cc2Br)c(Br)c1 | inactive
O=[N+]([O-])c1c(Cl)c(Cl)c(Cl)c(Cl)c1Cl | inactive
CN1CSC(=S)N(C)C1 | inactive
ClCC(Cl)Cl | inactive
C=CC(=O)OCCO | inactive
CC(C)Br | inactive
O=[N+]([O-])c1ccc(O)c([N+](=O)[O-])c1 | inactive
CC(C)[N+](=O)[O-] | inactive
CCCC[N+](=O)[O-] | inactive
Cc1cc(-c2cc(C)c(N)c(C)c2)cc(C)c1N | inactive
Nc1cc(Cl)ccc1O | inactive
CCN(N=O)C(N)=O | inactive
N#CC(Cl)(Cl)Cl | inactive
CCCCC(CC)COC(=O)c1ccc(C(=O)OCC(CC)CCCC)c(C(=O)OCC(CC)CCCC)c1 (stereo not drawn) | inactive
O=C(O)C(Br)CBr (stereo not drawn) | inactive

SMILES | outcome
Nc1c(Br)cc([N+](=O)[O-])cc1[N+](=O)[O-] | inactive
O=[N+]([O-])c1ccccc1CCl | inactive
Cc1cc(C)cc(OP(=O)(Oc2cc(C)cc(C)c2)Oc2cc(C)cc(C)c2)c1 | inactive
N#CC(Br)Br | inactive
O=C(O)C(Cl)Br (stereo not drawn) | inactive
COP(=S)(OC)SCn1nnc2ccccc2c1=O | inactive
Nc1ccc([N+](=O)[O-])cc1N | inactive
O=C(O)c1cccc(Cl)c1 | inactive
Cc1cc(N=Nc2ccccc2C)ccc1N | inactive
OCCCCO | inactive
O=[N+]([O-])c1cc(Cl)c(Cl)c(Cl)c1 | inactive
CC(C)(COCC1CO1)COCC1CO1 (stereo not drawn) | inactive
Cc1ccc2c(c1N)C(=O)c1ccccc1C2=O | inactive
COc1ccccc1N | inactive
CC(C)(C)OOC(=O)c1ccccc1 | inactive
c1ccc(N=NNc2ccccc2)cc1 | inactive
COC(C)(C)C | inactive
C(CCOCC1CO1)COCC1CO1 (stereo not drawn) | inactive
CN(C)c1ccc(N)cc1 | inactive
O=[N+]([O-])/C=C/c1ccccc1 | inactive

Reference: PubChem BioAssay (NCATS)
